Experimental data: PubChem BioAssay (NCI)
About 83,000 compounds went through this panel and 20% of them were active in at least one assay; those are over-represented in the sample as a whole.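 Percent growth is the endpoint: 0 to 100 indicates growth inhibition (40 means 60% inhibition), 0 means no net growth, and negative values indicate cell death.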 Active and inactive are the calls of the source. The calls were made as follows: active = growth percent below 10; inactive = the rest.

What was measured:
Assay in all cases: NCI-60 one-dose screen, 48 h (100 = growth as untreated, 0 = no growth, -100 = all killed)
Conditions in all cases: 10 µM unless noted
NCI-H23 lung = test system: NCI-H23 lung
NCI-H226 lung = test system: NCI-H226 lung
NCI-H322M lung = test system: NCI-H322M lung
HOP-62 NSCLC = test system: HOP-62 NSCLC
NCI-H460 lung = test system: NCI-H460 lung
NCI-H522 lung = test system: NCI-H522 lung
A549/ATCC NSCLC = test system: A549/ATCC NSCLC
786-0 renal = test system: 786-0 renal
COLO 205 colon = test system: COLO 205 colon
DU-145 prostate = test system: DU-145 prostate
K-562 leukemia = test system: K-562 leukemia
MDA-MB-231 breast = test system: MDA-MB-231 breast
RXF 393 renal = test system: RXF 393 renal
SF-268 CNS = test system: SF-268 CNS
SF-295 CNS = test system: SF-295 CNS
SF-539 CNS = test system: SF-539 CNS
UACC-257 melanoma = test system: UACC-257 melanoma
M14 melanoma = test system: M14 melanoma

Measured: growth

NC(N)=Nc1ccc(Oc2cccc(Nc3cccc(C(F)(F)F)c3)c2)cn1
inactive: NCI-H226 lung 20.1% | NCI-H322M lung 14.7% | A549/ATCC NSCLC 35.8% | 786-0 renal 33.7% | MDA-MB-231 breast 12% | SF-268 CNS 49.3% | SF-539 CNS 70.8% | UACC-257 melanoma 25.8%
active: NCI-H23 lung -2.6% | HOP-62 NSCLC 3.3% | NCI-H460 lung -76.8% | NCI-H522 lung -34.6% | COLO 205 colon -47.3% | DU-145 prostate -10.7% | K-562 leukemia -47.3% | RXF 393 renal 2.79% | SF-295 CNS -86.1% | M14 melanoma 5.01%

C#CCn1cccc1CNc1ccc(OC)cc1
inactive: NCI-H322M lung 47% | UACC-257 melanoma 23.6%
active: NCI-H23 lung -88.9% | NCI-H226 lung -50.1% | HOP-62 NSCLC -45.3% | NCI-H460 lung -50.5% | NCI-H522 lung -57.7% | A549/ATCC NSCLC -47.6% | 786-0 renal -69.6% | COLO 205 colon -60.7% | DU-145 prostate -96.6% | K-562 leukemia -46.9% | MDA-MB-231 breast -53.9% | RXF 393 renal -32.3% | SF-268 CNS -56% | SF-295 CNS -92% | SF-539 CNS -94.4% | M14 melanoma 7.08%

CC(C)(C)c1ccc(C(=O)Nc2sc3c(c2C(N)=O)CCC(O)C3)cc1 (centres undefined)
inactive: NCI-H23 lung 66.5% | NCI-H226 lung 68.7% | NCI-H322M lung 58.1% | HOP-62 NSCLC 63% | NCI-H460 lung 17% | NCI-H522 lung 31.2% | A549/ATCC NSCLC 39.6% | 786-0 renal 15.4% | DU-145 prostate 58.6% | MDA-MB-231 breast 65.6% | RXF 393 renal 44.5% | SF-268 CNS 63.2% | SF-539 CNS 23.3% | UACC-257 melanoma 36.8%
active: COLO 205 colon 6.84% | K-562 leukemia 6.74% | SF-295 CNS -1.38% | M14 melanoma -3.35%

Cc1nn(-c2ccccc2)c2ncnc(N/N=C/c3ccccc3)c12
inactive: NCI-H23 lung 97.3% | NCI-H226 lung 78.3% | NCI-H322M lung 95% | HOP-62 NSCLC 116% | NCI-H460 lung 95.6% | NCI-H522 lung 85.8% | A549/ATCC NSCLC 92.4% | 786-0 renal 84.6% | COLO 205 colon 104% | DU-145 prostate 91.2% | K-562 leukemia 78.5% | MDA-MB-231 breast 109% | RXF 393 renal 91.3% | SF-268 CNS 91.7% | SF-295 CNS 108% | SF-539 CNS 103% | UACC-257 melanoma 113% | M14 melanoma 103%

NC(N)=Nc1ccc(Oc2cccc(Oc3ccc(Cl)c(C(F)(F)F)c3)c2)cn1
active: NCI-H23 lung -83.5% | NCI-H226 lung -73.4% | NCI-H322M lung -6.46% | HOP-62 NSCLC -56% | NCI-H460 lung -78.8% | NCI-H522 lung -67.9% | A549/ATCC NSCLC -67.1% | 786-0 renal -82% | COLO 205 colon -68.2% | DU-145 prostate -91.9% | K-562 leukemia -54.7% | MDA-MB-231 breast -82.9% | RXF 393 renal 7.96% | SF-295 CNS -93.5% | SF-539 CNS -79.7% | UACC-257 melanoma -56% | M14 melanoma -84.3%
inactive: SF-268 CNS 64.9%

C#C[C@]1(O)CC[C@H]2[C@@H]3CC=C4c5sc(-c6cccc(O)c6)nc5CC[C@]4(C)[C@H]3CC[C@@]21C
active: NCI-H23 lung -26.8% | NCI-H226 lung -29.4% | NCI-H322M lung -5.55% | HOP-62 NSCLC -20.8% | NCI-H460 lung -52.9% | NCI-H522 lung 3.14% | A549/ATCC NSCLC -16.2% | 786-0 renal -57.6% | COLO 205 colon -25.3% | DU-145 prostate 2.17% | K-562 leukemia -5.49% | MDA-MB-231 breast -40.8% | RXF 393 renal -68.5% | SF-268 CNS -15.4% | SF-295 CNS -64.7% | SF-539 CNS -68.9% | UACC-257 melanoma -42.6% | M14 melanoma -41.1%

O=C(CN1CCN(c2cc(=O)n(-c3ccccc3)c3ccccc23)CC1)Nc1nc(-c2ccc(Cl)cc2)cs1
inactive: NCI-H23 lung 49.8% | NCI-H226 lung 47.4% | NCI-H322M lung 89.1% | HOP-62 NSCLC 65.8% | NCI-H460 lung 54.8% | NCI-H522 lung 56.3% | A549/ATCC NSCLC 52.6% | 786-0 renal 67.6% | COLO 205 colon 57.3% | DU-145 prostate 61.6% | K-562 leukemia 24.2% | MDA-MB-231 breast 74.7% | RXF 393 renal 67% | SF-268 CNS 54.5% | SF-295 CNS 62.6% | SF-539 CNS 76.1% | UACC-257 melanoma 28% | M14 melanoma 55.1%

COc1ccc(C2CC(c3ccc(Nc4nc(NCCO)nc(N5CCOCC5)n4)cc3)=Nc3c(N)nc(N)nc3N2)cc1 (centres undefined)
inactive: NCI-H23 lung 99.1% | NCI-H226 lung 94.8% | NCI-H322M lung 95% | HOP-62 NSCLC 108% | NCI-H460 lung 110% | NCI-H522 lung 95.6% | A549/ATCC NSCLC 104% | 786-0 renal 97.3% | COLO 205 colon 109% | DU-145 prostate 103% | K-562 leukemia 99.1% | MDA-MB-231 breast 90.6% | RXF 393 renal 114% | SF-268 CNS 90.2% | SF-295 CNS 106% | SF-539 CNS 92.2% | UACC-257 melanoma 109% | M14 melanoma 107%
